WT yeast gro inh = growth inhibition of WT yeast, mitochondrial fusion screen; inhibition, % at 10 µM; AID 1362; 190,000 compounds, 2.1% hits; mitochondrial fusion phenotypic screen, WT strain; in the data active means inhibition above about 58%; tested in S. cerevisiae
PERK inh = human PERK inhibition, primary cell-based screen. 220,000 compounds, 0.17% hits. Q9NZJ5. inhibition, % at 5.6 µM. AID 1416. CHO PERK-DD fusion, SEAP luminescence translation reporter;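 active means inhibition above the mean inhibition of all tested compounds plus 3 SD, set separately per screening campaign, cut at about 2.9% in these data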;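 further: PERK kinase domain activated by AP20187 dimerizer at 100 nM; 0% = DMSO with dimerizer and 100% = rapamycin at 8.4 µM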
ROMK mod = human ROMK K+ channel modulation, primary screen; P48048; Tet-inducible ROMK, thallium flux fluorescence; actives lie on both sides; B-score at 10 µM; 130,000 compounds, 2% hits;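 active means signal ratio slope over the read window, or its plate-corrected B-score, at least 3 SD from the plate mean, either direction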;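 further: B-score of the F/F0 ratio slope over 7 to 12 s after thallium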
Target sequence (P48048 whole entry, looked up): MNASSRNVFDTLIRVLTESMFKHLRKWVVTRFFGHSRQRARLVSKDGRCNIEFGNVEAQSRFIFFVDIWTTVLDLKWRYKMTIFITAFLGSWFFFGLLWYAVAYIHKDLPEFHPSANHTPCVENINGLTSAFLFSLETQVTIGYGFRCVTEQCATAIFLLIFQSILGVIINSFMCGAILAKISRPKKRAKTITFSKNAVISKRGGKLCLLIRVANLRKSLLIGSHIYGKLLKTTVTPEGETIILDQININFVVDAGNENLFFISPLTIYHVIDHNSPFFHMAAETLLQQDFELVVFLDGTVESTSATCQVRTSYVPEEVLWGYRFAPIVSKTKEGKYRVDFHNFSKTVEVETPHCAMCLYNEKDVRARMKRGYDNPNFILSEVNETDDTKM
Arbovirus anti = blocks arbovirus infection. arbovirus infection cell-based antiviral screen. inhibition, % at 10 µM. 200,000 compounds, 0.37% hits; in the data active means inhibition above about 30%
An asterisk follows results filed as active; / = no result given. An excerpt weighted towards active compounds, which were near 3.3% of everything screened.

SMILES | WT yeast gro inh | PERK inh | ROMK mod | Arbovirus anti
Cc1ccc(Nc2nc(N)c([N+](=O)[O-])c(N3CCC(C)CC3)n2)cc1C | 95.2* | 0.6 | -0.432 | -35.6
CC(=O)Nc1nnc(-c2ccc3c(c2)CCCC3)o1 | 12.0 | 0.9 | / | -0.8
Cc1ccc(CNCC(O)(c2ccccc2)c2ccc(F)cc2)cc1 (stereo not drawn) | 75.1* | -0.1 | / | 19.4
Nc1nc2ccccc2n1/N=C/c1ccc([N+](=O)[O-])s1 | 15.0 | 0.1 | 0.629 | -16.2
CCCc1[nH]nc2c1C(c1ccc(OC)c(CSC3=NCCS3)c1)C(C#N)=C(N)O2 (stereo not drawn) | 57.1 | 1.1 | -3.14* | -15.0
O=C(O)CCCN1C(=O)c2ccc(Oc3cccc([N+](=O)[O-])c3)cc2C1=O | 10.6 | 0.1 | -0.565 | 5.2
Oc1ccc(Cl)cc1/C=C/c1ccc2cccc(O)c2n1 | 71.3* | -0.9 | 0.0128 | -39.3
Cc1ccc(-c2nc(CSc3nc4ccccc4c(=O)n3CCO)cs2)cc1 | 60.3* | 0.6 | / | -20.1
Fc1ccc2c(c1)/C(=N/Nc1ccccn1)CCS2 | 68.2* | 0.6 | -0.742 | 0.8
Cc1cccc(/C(N)=N/OC(=O)N2c3ccccc3Sc3ccccc32)c1 | 66.7* | 1.2 | / | -3.9
CCCCNC(=S)NNC(=O)c1csc(C)c1CC | -27.3 | 1.0 | -0.288 | 1.3
C#CCOC(=O)CCCC(=O)NCCCCCCCC | 7.6 | 1.1 | -0.498 | -0.4
CCSC1=N/C(=C/c2ccsc2)C(=O)N1c1ccccc1 | 45.0 | -0.2 | 0.158 | -0.7
C/C(=N\Nc1nc(N2CCCCCC2)nc(N2CCCCCC2)n1)c1ccccc1 | 65.0* | 0.7 | / | 20.6
Cc1ccc(C2NC(c3ccc(C)cc3)C(C)C(=O)C2C)cc1 (stereo not drawn) | / | 0.0 | / | /
CCN(c1ccc(NC(=O)c2ccc(Cl)nc2)cc1)C(C)C | 4.2 | -0.5 | 0.874 | -12.6
COc1ccc(CCNC(=S)Nc2cccc3ccccc23)cc1 | 68.0* | -1.3 | / | 4.8
Cc1nn(Cc2ccc(Cl)cc2Cl)c(C)c1NC(=O)NC12CC3CC(CC(C3)C1)C2 | 67.6* | -1.1 | -1.34 | -26.7
CC(OC(=O)CCCSc1nc2ccccc2s1)C(=O)NC(N)=O (stereo not drawn) | -5.1 | 0.2 | 0.506 | -1.8
c1csc(C(c2nnnn2C2CCCCC2)N2CCCC3(CCCCC3)C2)c1 (stereo not drawn) | 62.1* | 0.9 | / | 3.0
COCC(=O)N1CCCC(C(=O)c2ccc(-c3ccccc3)c(F)c2)C1 (stereo not drawn) | 58.6* | 0.1 | 0.846 | 1.4
CCOC(=O)CSc1nnc2n(Cc3ccccc3)c(=O)c3c4c(sc3n12)CCC4 | -6.2 | -0.7 | / | -5.0
Nc1nc2ccccc2n1/N=C/c1cccnc1 | -6.4 | 0.7 | 2.19* | -6.0
Cc1cccc(C(=O)NC(=S)NNC(=O)Cc2ccccc2)c1 | 16.5 | 0.5 | -0.0119 | -31.1
Cc1onc(-c2ccccc2Cl)c1C(=O)OCn1nnc2ccccc2c1=O | 2.6 | -1.2 | / | 3.0
SMILES | WT yeast gro inh | PERK inh | ROMK mod | Arbovirus anti
Cc1ccc(-c2nc(NCc3ccco3)c3ccccc3n2)cc1 | 67.3* | -0.1 | / | -22.1
COc1ccc(Nc2c3c(nc4c(-c5ccccc5)c(C)nn24)CCC3)cc1 | 62.5* | 0.3 | / | 5.5
CC1CC1C(=O)OCC(=O)NCc1ccc(Cl)cc1Cl (stereo not drawn) | 82.5* | 2.0 | 0.0522 | -2.2
CCCc1cc(-c2n[nH]c(=S)n2CC(C)C)cs1 | 62.4* | 0.2 | -0.672 | -9.6
CCc1ccc(N(C(=O)Cc2cccs2)C(C(=O)NC2CCCCC2)c2cn(C)nc2C)cc1 (stereo not drawn) | -6.4 | -0.9 | / | -3.8
COc1ccc(C2=NN(C(=O)c3cccs3)C(c3ccccc3O)C2)cc1 (stereo not drawn) | 85.3* | 1.8 | -0.204 | -32.2
FC(F)(F)c1ccc(N2CCN(c3cc(-c4ccccc4)nc4ncnn34)CC2)nc1 | 63.6* | 0.1 | -0.02 | 3.1
Cc1ccnc(NS(=O)(=O)c2ccc(N=CC3=C(O)CC(C)(C)CC3=O)cc2)n1 | 66.7* | 0.8 | -1.08 | 4.4
CSc1nncn1/N=C/c1ccc2c(c1)OCO2 | 64.0* | 1.3 | / | -8.2
Cc1cc2c(cc1C)C(c1ccsc1)CC(=O)N2 (stereo not drawn) | 11.9 | 0.2 | -1.21 | -9.0
NNc1nc2ccc(Cl)cc2s1 | 36.2 | -1.1 | / | -19.5
CCOCCn1c(N2CCN(c3ccccc3)CC2)nc2c1c(=O)n(C)c(=O)n2C | -18.4 | -0.5 | / | 4.0
N#Cc1nc(Cc2cccc3ccccc23)oc1NCc1ccc(F)cc1 | 70.7* | -0.7 | -0.0947 | 3.6
Cc1nc2ccc(S(=O)(=O)Nc3cccc(-c4nc5cccnc5s4)c3)cc2s1 | 71.5* | 0.9 | -1.43 | 6.9
C/C=C/c1ccc(OCCCCOc2ccccc2C(C)=O)c(OC)c1 | 21.0 | -0.5 | / | 35.7*
COC(=O)Nc1nc(-c2ccccc2)c(C(=O)c2ccc(Cl)cc2)s1 | 7.5 | 0.3 | 1.99 | -21.6
CCS(=O)(=O)N1CCC(C(=O)NCc2ccc(F)cc2)CC1 | 29.5 | 3.4* | 1.42 | 2.0
COc1ccc(C2=NOC(C(=O)N(C)Cc3ccccc3)C2)cc1 (stereo not drawn) | 12.3 | 0.7 | -0.198 | -0.6
N/C(=N\OC(=O)C(c1ccccc1)c1ccccc1)c1cccnc1 | 75.7* | 0.4 | / | -8.0
CC1CCCCN1CC(O)COCCC12CC3CC(CC(C3)C1)C2 (stereo not drawn) | 51.4 | -0.8 | 1.12 | -7.7
S=C(NCCc1ccccc1)N/N=C/c1ccccc1Cl | 63.6* | 1.2 | / | 3.9
O=C(Nc1cccc(F)c1)c1ccc(-c2ccccc2Cl)o1 | 76.5* | -0.1 | 0.587 | -15.5
CCN1/C(=C/c2sc(-c3ccccc3C)c[n+]2C)Sc2ccccc21 | 76.8* | 0.3 | -0.356 | -18.2
Cc1cc(N2CCN(S(=O)(=O)c3ccc(Cl)c(Cl)c3)CC2)c2ccccc2n1 | 68.9* | -1.5 | 0.994 | -11.8
COCCCNCC1C(Oc2ccc(Cl)cc2)C(=O)N1c1ccccc1C (stereo not drawn) | 25.3 | -1.4 | -1.26 | 49.0*
SMILES | WT yeast gro inh | PERK inh | ROMK mod | Arbovirus anti
O=C(COC(=O)CCc1ccc(S(=O)(=O)N2CCOCC2)cc1)NCc1ccccc1 | 5.2 | -1.0 | 1.82 | -2.4
Cc1ccc(/C=N/NC(=O)Cn2cncn2)cc1 | 7.0 | 0.6 | -0.0669 | 5.0
CCOC(=O)N1CCC(N2Cc3cccc(C(=O)Nc4ccc(F)cc4)c3C2=O)CC1 | 7.5 | 0.8 | / | 6.0
Cc1cccc(C(=O)NC(=S)NNC(=O)COc2c(C)cccc2C)c1 | 24.8 | 1.8 | 2.69* | -17.0
Cc1cc(C)[n+](-c2ccc(Oc3ccccc3)c(S(=O)(=O)[O-])c2)[nH]1 | / | 0.6 | / | /
C#CCNc1c2c(nc3ncnn13)CC(C)CC2 (stereo not drawn) | / | 0.4 | / | /
CC(=O)C(Sc1ncnc2sc3c(c12)CCCC3)C(C)=O | 75.9* | 0.1 | -1.27 | 4.3
CC(C)(C)OC(=O)N1CCC(c2cc(=O)n3[nH]cc(C(=O)NC4CCCC4)c3n2)CC1 | -0.3 | 3.2* | / | 5.5
CCN(CC)c1ccc(C(=S)NC2CCCCC2)cc1 | 73.4* | 0.3 | 0.808 | 5.5
CC(=O)NCC(=O)N1CCCC(C(=O)c2ccc(-c3ccccc3)c(F)c2)C1 (stereo not drawn) | 4.4 | 0.7 | -0.0173 | -3.5
CCOC(=O)Cc1nc2ccccc2n(CC#N)c1=O | -7.7 | 1.7 | 0.912 | -1.1
FC(F)Sc1ccc(NC(=S)NCc2ccccc2)cc1 | 59.8* | -0.2 | -0.96 | -18.4
FC(F)Sc1ccc(NC(=S)NC(c2ccccc2)c2ccccc2)cc1 | 85.1* | 0.4 | 1.04 | -39.5
c1cc2c(cc1C1CCCCC1)c1c3n2CCCNC3CCC1 (stereo not drawn) | 90.7 | -1.1 | -0.502 | -37.6
